The values below come from the supplement of paper PMC6522484.

Assay [1] relates to DLD1. Kind of assay: cell viability (CellTiter-Glo) relative to plate median (fraction of plate median); higher = more viable cells. The conditions noted are these: 5 µM; treatment time 24 h; reporter: 7TFP. The procedure, abridged: (§1)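 For this screen, colorectal cancer cell lines carrying stable lentiviral TCF/Wnt firefly luciferase reporters, either 7TFP or TCF4/Wnt, were seeded into 384-well plates. A day's wait of 24 h preceded addition of library compounds at a final 5 µM, which stayed on the cells for 24 h. Firefly luciferase or CellTiterGlo luminescence, read on parallel plates, was normalised to the plate median per well, and the reported value is the mean of two independent replicates.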
Background: Cellular ATP, detected with luciferase, serves as a proxy for viable cell number.

In the next assay the test system is HCT116. The assay is described as above. The conditions noted are these: 5 µM; treatment time 24 h; reporter: TCF4/Wnt. The procedure, abridged: as §1
The subject of assay [2] is SW480. Described as above. The conditions noted are these: 5 µM; treatment time 24 h; reporter: 7TFP. The procedure, abridged: as §1
The subject of assay [3] is DLD1. Kind of assay: TCF/Wnt firefly luciferase reporter signal relative to plate median (fraction of plate median); higher = higher Wnt reporter signal. The note with it: 5 µM; treatment time 24 h; reporter: 7TFP. The procedure, abridged:
as §1
In general terms: Reporter assays use an easily measured gene product as a stand-in for the process of interest.

For assay [4], the system named is SW480. The assay is described as above. The note with it: 5 µM; treatment time 24 h; reporter: 7TFP. The procedure, abridged:
as §1

± gives the standard deviation of the averaged measurements.

As for `COc1cccc2c1C(=O)c1c(O)c3c(c(O)c1C2=O)C[C@@](O)(C(C)=O)C[C@@H]3O[C@H]1C[C@H](N)[C@H](O)[C@H](C)O1`, the values for the cell viability in the assay on DLD1 [1], with HCT116 and in the assay on SW480 [2] were 0.958 ± 0.027, 0.575 ± 0.037 and 1.03 ± 0.1, respectively. Besides, the figures for the “TCF/Wnt firefly luciferase reporter signal” value in the assay on DLD1 [3] and in the assay on SW480 [4] were 0.781 ± 0.21 and 0.564 ± 0.26, respectively.
In the same order, the values of `COc1c(CC(=O)c2cc3c(cc2O)OC(C)(C)C(O)C3)ccc2c1C=CC(C)(C)O2` (stereo not given) are 1.02 ± 0.03, 1.02 ± 0.035, 0.911 ± 0.021, 0.941 ± 0.039 and 0.929 ± 0.08.
Turning to `CC1(C)O[C@H]2CC(=O)OC[C@]23[C@H]2CC[C@@]4(C)[C@H](c5ccoc5)OC(=O)[C@H]5O[C@]54[C@]2(C)C(=O)C[C@@H]13`, the cell viability in the assay with DLD1 [1] was found to be 1.01 ± 0.045; in the assay with HCT116, 1.07 ± 0.064; in the assay on SW480 [2], 1.05 ± 0.05. The “TCF/Wnt firefly luciferase reporter signal” value was 0.944 ± 0.03 with DLD1 [3] and 0.98 ± 0.099 with SW480 [4].
For `CC(Oc1ccccc1)C(=O)N[C@@H]1C(=O)N2[C@@H]1SC(C)(C)[C@@H]2C(=O)O` (stereo not given in full), in that order: 0.97 ± 0.032, 0.928 ± 0.022, 0.9865 ± 0.00071, 1.07 ± 0.071 and 1.065 ± 0.0071.
In the same order, the values of `C[C@@H]1O[C@@H](O[C@H]2[C@H](Oc3cc(O)c4c(c3)O[C@H](c3ccc(O)cc3)CC4=O)O[C@H](CO)[C@@H](O)[C@@H]2O)[C@H](O)[C@H](O)[C@H]1O` are 1.07 ± 0.042, 0.916 ± 0.11, 0.975 ± 0.02, 0.992 ± 0.24 and 1.01 ± 0.16.
For `CC=CC1=C(C(=O)O)N2C(=O)[C@@H](NC(=O)[C@H](N)c3ccc(O)cc3)[C@H]2SC1`, in that order: 0.992 ± 0.012, 1.03 ± 0.06, 0.983 ± 0.039, 1.09 ± 0.099 and 1.17 ± 0.064.
Turning to `OC(c1cc(C(F)(F)F)nc2c(C(F)(F)F)cccc12)C1CCCCN1` (stereo not given), the cell viability with DLD1 [1] was determined as 0.953 ± 0.033; with HCT116, 1.005 ± 0.0071; with SW480 [2], 1.02 ± 0.051. Besides, the entries for the “TCF/Wnt firefly luciferase reporter signal” value with DLD1 [3] and in the assay on SW480 [4] were 1.18 ± 0.028 and 1.11 ± 0.057, respectively.
`CC(CN(C)C)CN1c2ccccc2CCc2ccccc21` (stereo not given): the cell viability in the assay on DLD1 [1] stood at 1 ± 0.021; with HCT116 it was 0.929 ± 0.055; in the assay with SW480 [2] it was 1.05 ± 0.086. In addition, the “TCF/Wnt firefly luciferase reporter signal” value was determined as 0.93 ± 0.097 with DLD1 [3] and 1.13 ± 0.099 in the assay on SW480 [4].
In the same order, the values of `CCCC(=O)O[C@]1(C(=O)CO)CC[C@H]2[C@@H]3CCC4=CC(=O)CC[C@]4(C)[C@H]3[C@@H](O)C[C@@]21C` are 0.965 ± 0.03, 0.958 ± 0.16, 1.02, 0.895 ± 0.016 and 0.956 ± 0.0057.
In the same order, the values of `N[C@@H](C=O)[C@@H](O[C@@H]1O[C@H](C(=O)O)[C@@H](O)[C@H](O)[C@H]1O)[C@@H](O)[C@H](O)CO` are 1.02, 1.14 ± 0.22, 1 ± 0.054, 0.939 ± 0.029 and 1 ± 0.078.
For `O=C(C1CCCCC1)N1CC(=O)N2CCc3ccccc3C2C1` (stereo not given), the values for the cell viability in the assay with DLD1 [1], in the assay on HCT116 and in the assay on SW480 [2] were 0.9955 ± 0.0064, 0.984 ± 0.037 and 0.98 ± 0.042, respectively. Moreover, the entries for the “TCF/Wnt firefly luciferase reporter signal” value with DLD1 [3] and in the assay on SW480 [4] were 1.02 ± 0.034 and 0.918 ± 0.12, respectively.
For `CC(=O)O[C@@H]1CC2C(C)(C)C(=O)C3OC3[C@]2(C)C2CC[C@@]3(C)[C@H](c4ccoc4)OC(=O)C4OC43[C@@]21C` (stereo not given in full), in that order: 1.06 ± 0.014, 1.1 ± 0.085, 1.02 ± 0.035, 1.02 ± 0.057 and 0.864 ± 0.078.
In the same order, the values of `CC[C@H]1OC(=O)C[C@@H](O)[C@H](C)[C@@H](O[C@@H]2O[C@H](C)[C@@H](O)[C@H](N(C)C)[C@H]2O)[C@@H](CCN2C[C@H](C)C[C@H](C)C2)C[C@@H](C)C(=O)/C=C/C(C)=C/[C@@H]1CO[C@@H]1O[C@H](C)[C@@H](O)[C@@H](OC)[C@H]1OC` are 0.981 ± 0.041, 1.1 ± 0.05, 0.972 ± 0.021, 1.02 ± 0.077 and 1.09 ± 0.064.
